We go through 43 compounds from the supplement of paper PMC9399229.

Structures are written as SMILES. Counter-ions that a name gives are not always drawn. ± gives the standard deviation of the averaged measurements. The full ranking holds about 1,900 compounds; the median of “relative cell viability (CellTiter-Glo), compound alone” is about 1, and the lowest 2% start at about 0.16. Many of the other results were omitted from the sample, so the lowest values are more common in it than they were.

The assay has as its system Hep3B. As to the kind of experiment: relative cell viability (CellTiter-Glo), compound alone (fraction); higher = more viable cells (less growth inhibition). The note with it: cabozantinib 0 µM; 4 days.
Turning to `CNc1nc(Nc2cnn([C@H]3CCN(C4COC4)C[C@@H]3F)c2Cl)ncc1C(F)(F)F`, the relative cell viability came out at 1.14 ± 0.02. As for `Clc1ccc(C2(c3ccc(-c4cn[nH]c4)cc3)CCNCC2)cc1`, the figure is 0.972 ± 0.2; as for `CC1=C(C(=O)OC2CCCCC2)C(c2ccc([N+](=O)[O-])cc2)C2=C(CC(C)(C)CC2=O)N1` (stereo not drawn), 1.19 ± 0.022.

The compound `COC(=O)C1=CO[C@@H](O[C@@H]2O[C@H](CO)[C@@H](O)[C@H](O)[C@H]2O)[C@@H]2C(CO)=CC[C@H]12` [Geniposide] showed a relative cell viability of 1.11 ± 0.078. The same measure for `COc1ccc(NS(=O)(=O)c2sc3ccc(Cl)cc3c2C)cc1N1CCNCC1`: 0.974 ± 0.19; for `CCNC(=O)C#Cc1ccc2c(C(=Nc3ccc(CN(C)C)cc3)c3ccccc3)c(O)[nH]c2c1`: 0.278 ± 0.007; for `CCOC(=O)CCNc1cc(N2CCc3ccccc3CC2)nc(-c2ccccn2)n1`: 0.742 ± 0.084.

`Cc1cc(OCc2nnc(SC3CCCC3)n2-c2cccnc2)ccc1-c1ccc(S(C)(=O)=O)cc1` yielded a relative cell viability of 1.07 ± 0.024. The same measure for `CCOC(=O)Nc1cc(-c2ccc(C)c(NS(C)(=O)=O)c2)nn2c(C)nnc12` [Bromosporine]: 0.851 ± 0.044. As to `CCc1c(O)cc(O)c(C(=O)c2ccc(OCCN3CCOCC3)c(OC)c2)c1CC(=O)N(CCOC)CCOC`, the relative cell viability came out at 0.48 ± 0.01. As for `COC(=O)C[C@H](NC(=O)[C@H](C)NC(=O)[C@@H](NC(=O)OCc1ccccc1)C(C)C)C(=O)CF`, the figure is 1 ± 0.094. As for `NC(=O)c1cccc2[nH]c(-c3ccc(C4CCCN4)cc3F)nc12` (stereo not drawn), the figure is 0.981 ± 0.079; as for `NC1=N[C@@](c2cccc(-c3cncnc3)c2)(c2ccnc(C(F)F)c2)c2cccc(F)c21`, 1.34 ± 0.037. As for `COc1cccc2c1C(=O)c1c(O)c3c(c(O)c1C2=O)C[C@@](O)(C(C)=O)C[C@@H]3O[C@H]1C[C@H](N)[C@H](O)[C@H](C)O1` [Daunorubicin HCl], the figure is 0.0682 ± 0.0026; as for `COc1cccc2c1C(=O)c1c(O)c3c(c(O)c1C2=O)C[C@@](O)(C(=O)CO)C[C@@H]3O[C@H]1C[C@H](N)[C@@H](O)[C@H](C)O1` [Epirubicin HCl], 0.0641 ± 0.0026; as for `COc1cccc2c1C(=O)c1c(O)c3c(c(O)c1C2=O)C[C@@](O)(C(=O)CO)C[C@@H]3O[C@H]1C[C@H](N)[C@H](O[C@@H]2CCCCO2)[C@H](C)O1` [Pirarubicin], 0.157 ± 0.078. For `COc1cccc2c1C(=O)c1c(O)c3c(c(O)c1C2=O)C[C@@](O)(C(=O)CO)C[C@@H]3O[C@H]1C[C@H](N)[C@H](O)[C@H](C)O1` [Doxorubicin (Adriamycin)], the relative cell viability came to 0.144 ± 0.0086.

With `O=C(O)c1cc(I)ccc1NC(=O)[C@H](Cc1ccccc1)NCc1ccccc1`, the relative cell viability is 1.03 ± 0.032. As for `C=CC(=O)N1CCC(Oc2cc3c(Nc4ccc(Cl)c(Cl)c4F)ncnc3cc2OC)CC1` [Poziotinib (HM781-36B)], the figure is 0.933 ± 0.022; as for `CN(C)CCN1C(=O)c2cccc3cc(N)cc(c23)C1=O` [Amonafide], 1.22 ± 0.09. `C=CC(=O)Nc1ccc2ncnc(Nc3ccc(OCc4cccc(F)c4)c(Cl)c3)c2c1` registered a relative cell viability of 1.41 ± 0.053. Regarding `NC(=O)Nc1cc(-c2cccc(F)c2)sc1C(=O)N[C@H]1CCCNC1`, the relative cell viability amounted to 0.151 ± 0.016. The same measure for `COc1cc(C(=O)NC2CCCNC2)cc(OC)c1OC` (stereo not drawn) [Troxipide]: 1.07 ± 0.12; for `NC(=O)Nc1sc(-c2ccc(F)cc2)cc1C(N)=O`: 1.1 ± 0.043. `O=C(NO)c1cccc(C(=O)NCCc2ccccc2)c1` came in with a relative cell viability of 1.16 ± 0.059. For `COc1cc2ncc(-c3ccccc3)nc2cc1OC` [Tyrphostin AG 1296], the relative cell viability worked out at 1 ± 0.02. The same measure for `Nc1nccc2c1ncn2C1C=C(CO)C(O)C1O` (stereo not drawn) [3-Deazaneplanocin A (DZNeP)]: 0.933 ± 0.013; for `Cc1nc(C#Cc2ccnc(Cl)c2)c(C)n1-c1ccc(OC(F)(F)F)cc1`: 1 ± 0.056.

`O=C(/C=C/c1ccc2ccccc2n1)c1ccncc1` registered a relative cell viability of 0.167 ± 0.0076. In turn, `CCOC(=O)n1ccn(C)c1=S` [Carbimazole] gave a relative cell viability of 1.02 ± 0.14. In the case of `CNc1ncnc2c1ncn2[C@@H]1O[C@H](CO)[C@@H](O)[C@H]1O` [N6-methyladenosine (m6A)], the relative cell viability is 1.15 ± 0.042.

Compound `COc1ccc(C[C@H](N)C(=O)N[C@H]2[C@@H](O)[C@H](n3cnc4c(N(C)C)ncnc43)O[C@@H]2CO)cc1` [Puromycin 2HCl] gave a relative cell viability of 0.0517 ± 0.001. On to `COc1nc(N)nc2c1ncn2[C@@H]1O[C@H](CO)[C@@H](O)[C@@H]1O` [Nelarabine], for which the relative cell viability was determined as 1.1 ± 0.035. As for `COc1cc(-c2cc(-c3ccc(N4CCNCC4)cc3)cnc2C)cc(OC)c1OC`, the figure is 0.937 ± 0.023; as for `COc1ccc(-c2cnc3c(-c4cccc5ncccc45)cnn3c2)cc1`, 1.31 ± 0.03; as for `c1cc(-c2cnn3cc(-c4ccc(N5CCNCC5)cc4)cnc23)c2cccnc2c1`, 0.142 ± 0.013. As for `CCCNCC(O)COc1ccccc1C(=O)CCc1ccccc1` (stereo not drawn) [Propafenone HCl], the figure is 0.855 ± 0.07; as for `Cc1cc(-c2ccc(CC(=O)Nc3ccc(-c4cccnc4)cc3)cc2)ccn1`, 1.268 ± 0.0057. As for `CC(C=CC(=O)NO)=CC(C)C(=O)c1ccc(N(C)C)cc1` (stereo not drawn) [Trichostatin A (TSA)], the figure is 0.131 ± 0.019; as for `CN1CCN(c2ccc(Nc3cc(-c4cccc(-n5ccc6cc(C7CC7)cc(F)c6c5=O)c4CO)cn(C)c3=O)nc2)CC1`, 1.1 ± 0.14; as for `Cc1cc(NC(=O)c2cccc(NC(=O)/C=C/CN(C)C)c2)ccc1Nc1nccc(-c2cccnc2)n1`, 0.837 ± 0.011. The compound `O=C(c1cncc(Br)c1)N1CCC(N2CCCC2)CC1` gave a relative cell viability of 1.03 ± 0.058.

`O=C(COc1cccc2c(=O)[nH]ccc12)c1ccccc1` came in with a relative cell viability of 1.16 ± 0.033.
